Source: ChEMBL document CHEMBL1961873, “Compounds: GSK PKIS; Assays: Nanosyn kinase panel” (2012)

Tests used:
[1] = molecular target: Casein kinase I isoform gamma-2 (Homo sapiens) (UniProt P78368); details: at 1 µM
[2] = molecular target: Casein kinase I isoform gamma-3 (Homo sapiens) (UniProt Q9Y6M4); details: at 0.1 µM
[3] = molecular target: Casein kinase I isoform gamma-3 (Homo sapiens) (UniProt Q9Y6M4); details: at 1 µM
[4] = molecular target: Cyclin-dependent kinase 1 (Homo sapiens) (UniProt P06493); details: at 0.1 µM
Sequence of Cyclin-dependent kinase 1 (Homo sapiens) (P06493 whole entry, looked up): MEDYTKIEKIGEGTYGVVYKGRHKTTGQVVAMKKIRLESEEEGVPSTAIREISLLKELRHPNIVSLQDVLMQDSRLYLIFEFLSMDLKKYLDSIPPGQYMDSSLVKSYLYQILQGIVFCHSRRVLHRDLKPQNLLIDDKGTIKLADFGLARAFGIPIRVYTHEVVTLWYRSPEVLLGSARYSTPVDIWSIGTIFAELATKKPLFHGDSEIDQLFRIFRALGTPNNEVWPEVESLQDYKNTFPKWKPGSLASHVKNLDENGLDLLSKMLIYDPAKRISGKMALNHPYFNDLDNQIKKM

[5] = molecular target: Cyclin-dependent kinase 1 (Homo sapiens) (UniProt P06493); details: at 1 µM
[6] = molecular target: Cyclin-dependent kinase 2 (Homo sapiens) (UniProt P24941); details: at 0.1 µM
[7] = molecular target: Cyclin-dependent kinase 2 (Homo sapiens) (UniProt P24941); details: at 1 µM
[8] = molecular target: Cyclin-dependent kinase 2 (Homo sapiens) (UniProt P24941); details: at 0.1 µM; remark: listed apart in the source
[9] = molecular target: Cyclin-dependent kinase 2 (Homo sapiens) (UniProt P24941); details: at 1 µM; remark: listed apart in the source
[10] = molecular target: T1, CDK3/Cyclin E (Homo sapiens) (UniProt P24864+Q00526); details: at 0.1 µM
T1 sequence (P24864 whole entry, looked up): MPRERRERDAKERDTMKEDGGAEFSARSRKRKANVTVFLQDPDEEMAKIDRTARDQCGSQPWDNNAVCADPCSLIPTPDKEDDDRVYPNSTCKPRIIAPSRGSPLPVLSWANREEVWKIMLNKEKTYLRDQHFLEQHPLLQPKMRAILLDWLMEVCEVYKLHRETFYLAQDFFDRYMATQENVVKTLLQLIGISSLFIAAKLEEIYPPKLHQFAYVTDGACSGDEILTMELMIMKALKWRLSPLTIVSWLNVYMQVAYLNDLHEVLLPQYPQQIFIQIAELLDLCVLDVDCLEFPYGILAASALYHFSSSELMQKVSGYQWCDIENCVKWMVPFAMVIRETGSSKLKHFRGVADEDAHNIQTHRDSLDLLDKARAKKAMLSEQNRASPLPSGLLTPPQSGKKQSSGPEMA
T1 sequence (Q00526 whole entry, looked up): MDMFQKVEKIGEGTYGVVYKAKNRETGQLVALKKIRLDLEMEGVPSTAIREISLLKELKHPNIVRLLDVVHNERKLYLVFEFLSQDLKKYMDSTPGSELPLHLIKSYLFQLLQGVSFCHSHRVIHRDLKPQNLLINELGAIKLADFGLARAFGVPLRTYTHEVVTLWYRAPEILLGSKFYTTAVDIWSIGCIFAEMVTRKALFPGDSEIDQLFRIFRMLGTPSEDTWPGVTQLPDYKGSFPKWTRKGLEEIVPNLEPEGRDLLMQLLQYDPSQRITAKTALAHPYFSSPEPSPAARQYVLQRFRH

[11] = molecular target: T1, CDK3/Cyclin E (Homo sapiens); details: at 1 µM
[12] = molecular target: Cyclin-dependent kinase 4 (Homo sapiens) (UniProt P11802); details: at 0.1 µM
Sequence of Cyclin-dependent kinase 4 (Homo sapiens) (P11802 whole entry): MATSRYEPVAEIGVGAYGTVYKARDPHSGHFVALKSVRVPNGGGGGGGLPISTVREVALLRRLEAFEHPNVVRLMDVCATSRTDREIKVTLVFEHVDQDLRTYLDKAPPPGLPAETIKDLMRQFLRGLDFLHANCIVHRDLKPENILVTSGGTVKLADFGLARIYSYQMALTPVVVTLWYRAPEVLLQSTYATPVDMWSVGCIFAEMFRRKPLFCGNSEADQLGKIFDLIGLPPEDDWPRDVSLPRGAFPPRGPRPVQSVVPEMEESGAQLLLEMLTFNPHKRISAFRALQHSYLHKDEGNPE

[13] = molecular target: Cyclin-dependent kinase 4 (Homo sapiens) (UniProt P11802); details: at 1 µM
[14] = molecular target: Cyclin-dependent kinase 5 (Homo sapiens) (UniProt Q00535); details: at 0.1 µM
Sequence of Cyclin-dependent kinase 5 (Homo sapiens) (Q00535 whole entry, looked up): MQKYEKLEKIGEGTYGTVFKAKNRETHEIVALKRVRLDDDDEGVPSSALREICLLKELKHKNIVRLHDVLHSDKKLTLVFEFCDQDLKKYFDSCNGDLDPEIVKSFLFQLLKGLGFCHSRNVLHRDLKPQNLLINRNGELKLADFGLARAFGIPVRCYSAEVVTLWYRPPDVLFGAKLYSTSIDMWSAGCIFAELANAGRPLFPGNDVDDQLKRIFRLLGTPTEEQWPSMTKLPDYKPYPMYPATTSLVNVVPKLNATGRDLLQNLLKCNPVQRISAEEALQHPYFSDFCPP

[15] = molecular target: Cyclin-dependent kinase 5 (Homo sapiens) (UniProt Q00535); details: at 1 µM
[16] = molecular target: Cyclin-dependent kinase 6 (Homo sapiens) (UniProt Q00534); details: at 0.1 µM
Sequence of Cyclin-dependent kinase 6 (Homo sapiens) (Q00534 whole entry): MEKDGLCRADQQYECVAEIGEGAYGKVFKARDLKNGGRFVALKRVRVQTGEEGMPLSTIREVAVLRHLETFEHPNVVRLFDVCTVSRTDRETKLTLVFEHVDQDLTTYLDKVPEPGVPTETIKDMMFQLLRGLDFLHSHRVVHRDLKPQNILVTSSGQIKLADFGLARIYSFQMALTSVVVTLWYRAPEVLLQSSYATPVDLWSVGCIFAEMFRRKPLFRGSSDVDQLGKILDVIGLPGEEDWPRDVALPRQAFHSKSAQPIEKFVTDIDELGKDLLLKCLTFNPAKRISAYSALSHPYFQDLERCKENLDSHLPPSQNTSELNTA

[17] = molecular target: Cyclin-dependent kinase 6 (Homo sapiens) (UniProt Q00534); details: at 1 µM
[18] = molecular target: Dual specificity protein kinase CLK2 (Homo sapiens) (UniProt P49760); details: at 0.1 µM
Sequence of Dual specificity protein kinase CLK2 (Homo sapiens) (P49760 whole entry, looked up): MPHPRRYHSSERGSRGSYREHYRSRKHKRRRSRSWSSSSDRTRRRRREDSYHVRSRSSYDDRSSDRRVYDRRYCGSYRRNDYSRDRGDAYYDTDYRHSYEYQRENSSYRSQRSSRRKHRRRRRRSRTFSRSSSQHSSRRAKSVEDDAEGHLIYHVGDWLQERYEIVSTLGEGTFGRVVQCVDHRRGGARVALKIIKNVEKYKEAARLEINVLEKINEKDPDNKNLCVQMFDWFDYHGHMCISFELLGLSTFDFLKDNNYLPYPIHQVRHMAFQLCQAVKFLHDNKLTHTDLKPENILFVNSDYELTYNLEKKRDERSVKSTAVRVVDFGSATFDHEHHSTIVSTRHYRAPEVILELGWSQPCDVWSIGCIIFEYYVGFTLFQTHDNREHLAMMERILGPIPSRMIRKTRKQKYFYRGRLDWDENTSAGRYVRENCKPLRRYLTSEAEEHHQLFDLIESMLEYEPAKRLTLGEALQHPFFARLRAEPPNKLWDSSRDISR

[19] = molecular target: Dual specificity protein kinase CLK2 (Homo sapiens) (UniProt P49760); details: at 1 µM
[20] = molecular target: Dual specificity protein kinase CLK3 (Homo sapiens) (UniProt P49761); details: at 0.1 µM
Sequence of Dual specificity protein kinase CLK3 (Homo sapiens) (P49761 whole entry, looked up): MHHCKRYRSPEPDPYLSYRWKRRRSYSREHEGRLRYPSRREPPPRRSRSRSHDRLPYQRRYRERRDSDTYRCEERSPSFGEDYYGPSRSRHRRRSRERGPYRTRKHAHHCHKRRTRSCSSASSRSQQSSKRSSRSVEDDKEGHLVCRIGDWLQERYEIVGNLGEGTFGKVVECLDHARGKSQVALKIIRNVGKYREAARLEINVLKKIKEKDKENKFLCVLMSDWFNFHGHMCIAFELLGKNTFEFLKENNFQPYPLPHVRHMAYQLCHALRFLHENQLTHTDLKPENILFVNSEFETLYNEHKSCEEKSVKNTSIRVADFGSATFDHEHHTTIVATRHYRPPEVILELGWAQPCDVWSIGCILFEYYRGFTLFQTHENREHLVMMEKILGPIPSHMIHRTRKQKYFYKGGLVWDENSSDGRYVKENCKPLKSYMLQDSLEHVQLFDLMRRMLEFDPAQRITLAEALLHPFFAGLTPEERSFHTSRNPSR

Sequence of Casein kinase I isoform gamma-2 (Homo sapiens) (P78368 whole entry, looked up, canonical isoform): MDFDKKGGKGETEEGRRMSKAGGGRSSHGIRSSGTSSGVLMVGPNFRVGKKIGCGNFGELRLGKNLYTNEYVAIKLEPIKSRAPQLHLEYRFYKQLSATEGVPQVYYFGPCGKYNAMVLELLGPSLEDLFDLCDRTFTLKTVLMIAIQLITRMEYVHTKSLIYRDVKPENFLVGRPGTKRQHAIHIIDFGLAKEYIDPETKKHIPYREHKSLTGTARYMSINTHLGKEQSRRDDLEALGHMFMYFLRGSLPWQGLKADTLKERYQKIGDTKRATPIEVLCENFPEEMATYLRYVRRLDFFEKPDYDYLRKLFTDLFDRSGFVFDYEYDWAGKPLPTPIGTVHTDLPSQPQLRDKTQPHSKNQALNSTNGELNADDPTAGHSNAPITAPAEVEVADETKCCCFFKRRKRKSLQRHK
Sequence of Casein kinase I isoform gamma-3 (Homo sapiens) (Q9Y6M4 whole entry, looked up, canonical isoform): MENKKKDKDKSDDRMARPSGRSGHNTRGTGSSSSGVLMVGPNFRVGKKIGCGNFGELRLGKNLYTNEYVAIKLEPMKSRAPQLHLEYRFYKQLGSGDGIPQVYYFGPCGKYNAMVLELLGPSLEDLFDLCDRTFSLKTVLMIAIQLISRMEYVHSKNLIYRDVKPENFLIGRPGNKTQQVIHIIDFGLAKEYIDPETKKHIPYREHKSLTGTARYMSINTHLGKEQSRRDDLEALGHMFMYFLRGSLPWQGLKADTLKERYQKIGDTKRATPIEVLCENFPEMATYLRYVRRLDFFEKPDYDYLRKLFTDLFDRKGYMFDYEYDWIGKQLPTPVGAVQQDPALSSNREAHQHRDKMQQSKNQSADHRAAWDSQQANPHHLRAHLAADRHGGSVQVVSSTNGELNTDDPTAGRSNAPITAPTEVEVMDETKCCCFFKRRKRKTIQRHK

Cc1ccc(O)cc1Nc1ccnc2ccc(S(C)(=O)=O)cc12
inhibition [1]: 6.1%
inhibition [2]: 3.71%
inhibition [3]: 9.28%
inhibition [4]: 1.72%
inhibition [5]: -1.86%
inhibition [6]: 2.82%
inhibition [7]: 4.49%
inhibition [8]: 4.22%
inhibition [9]: 4.92%
inhibition [10]: 2.71%
inhibition [11]: -3.13%
inhibition [12]: 3.24%
inhibition [13]: 4.37%
inhibition [14]: 0.36%
inhibition [15]: 2.61%
inhibition [16]: -4.64%
inhibition [17]: 3.72%
inhibition [18]: 2.47%
inhibition [19]: 7.17%
inhibition [20]: 1.75%

c1ccc(Cc2nc3ccc(Nc4ncnc5ccccc45)cc3[nH]2)cc1
inhibition [1]: 8.66%
inhibition [2]: 3.41%
inhibition [3]: 5.53%
inhibition [4]: 3.12%
inhibition [5]: 4.29%
inhibition [6]: 2.89%
inhibition [7]: 7.78%
inhibition [8]: 6.18%
inhibition [9]: 8.1%
inhibition [10]: 4.46%
inhibition [11]: 1.71%
inhibition [12]: 4.29%
inhibition [13]: 5.27%
inhibition [14]: 3.52%
inhibition [15]: 5.74%
inhibition [16]: 6.78%
inhibition [17]: 8.79%
inhibition [18]: 1.26%
inhibition [19]: 2%
inhibition [20]: 2.76%

NS(=O)(=O)c1ccc(N/N=C2\C(=O)Nc3ccc(Cl)cc32)cc1
inhibition [1]: 3.33%
inhibition [2]: 1.35%
inhibition [3]: 3.48%
inhibition [4]: 8.41%
inhibition [5]: 42.5%
inhibition [6]: 46.7%
inhibition [7]: 102%
inhibition [8]: 58.5%
inhibition [9]: 80.5%
inhibition [10]: 40.8%
inhibition [11]: 83.7%
inhibition [12]: 6.36%
inhibition [13]: 28%
inhibition [14]: 18%
inhibition [15]: 61%
inhibition [16]: 15.3%
inhibition [17]: 56.7%
inhibition [18]: 0.8%
inhibition [19]: 2.45%
inhibition [20]: 1.72%

Nc1nccc(-c2c(-c3ccc(F)cc3)nn3cc(C(F)(F)F)ccc23)n1
inhibition [1]: 1.13%
inhibition [2]: 0.79%
inhibition [3]: 1.7%
inhibition [4]: 1.22%
inhibition [5]: 0.47%
inhibition [6]: -0.36%
inhibition [7]: -2.27%
inhibition [8]: -0.77%
inhibition [9]: 0.2%
inhibition [10]: -0.58%
inhibition [11]: -2.57%
inhibition [12]: 0.37%
inhibition [13]: 1.03%
inhibition [14]: 0.43%
inhibition [15]: -0.54%
inhibition [16]: -0.93%
inhibition [17]: -0.06%
inhibition [18]: 1.36%
inhibition [19]: -2.43%
inhibition [20]: -0.16%

FC(F)(F)c1ccc(-c2nn3ncccc3c2-c2ccnc(Nc3ccc4c(c3)OCCO4)n2)cc1
inhibition [1]: 0.81%
inhibition [2]: 0.18%
inhibition [3]: 1.72%
inhibition [4]: 5.01%
inhibition [5]: 4.37%
inhibition [6]: 1.49%
inhibition [7]: -1.87%
inhibition [8]: 5.4%
inhibition [9]: 5.36%
inhibition [10]: 7.17%
inhibition [11]: 4.1%
inhibition [12]: 5.36%
inhibition [13]: 5.52%
inhibition [14]: 5.49%
inhibition [15]: 3.8%
inhibition [16]: 3.25%
inhibition [17]: 3.58%
inhibition [18]: 2.1%
inhibition [19]: 2.93%
inhibition [20]: 5.98%

Cc1cc(Cl)cc2c1NC(=O)C2=NNc1ccc(S(N)(=O)=O)cc1
inhibition [1]: 1.54%
inhibition [2]: -0.43%
inhibition [3]: 0.95%
inhibition [4]: 1.08%
inhibition [5]: 1.91%
inhibition [6]: 1.27%
inhibition [7]: 2.22%
inhibition [8]: 1.42%
inhibition [9]: 4.71%
inhibition [10]: 3.25%
inhibition [11]: -0.36%
inhibition [12]: 0.78%
inhibition [13]: 3.56%
inhibition [14]: 0.57%
inhibition [15]: 2.28%
inhibition [16]: 2.2%
inhibition [17]: 3.46%
inhibition [18]: 0.86%
inhibition [19]: 2.34%
inhibition [20]: 0.9%

CN(c1ccc(NC(=O)Nc2ccc(OC(F)(F)F)cc2)cc1)c1ccnc(Nc2cccc(S(N)(=O)=O)c2)n1
inhibition [1]: 2.66%
inhibition [2]: 1.74%
inhibition [3]: 2.37%
inhibition [4]: -0.1%
inhibition [5]: 5.09%
inhibition [6]: 0.55%
inhibition [7]: 14.4%
inhibition [8]: 1.2%
inhibition [9]: 7.47%
inhibition [10]: -0.62%
inhibition [11]: 3.98%
inhibition [12]: 0.85%
inhibition [13]: 6.76%
inhibition [14]: 0.45%
inhibition [15]: 5.8%
inhibition [16]: 2.09%
inhibition [17]: 27.4%
inhibition [18]: 1.61%
inhibition [19]: -2.84%
inhibition [20]: 0.59%

Nc1nccc(-c2c(-c3ccc(F)cc3)ncn2CCCN2CCOCC2)n1
inhibition [1]: 4.12%
inhibition [2]: 3.31%
inhibition [3]: 6.54%
inhibition [4]: 0.36%
inhibition [5]: 2.84%
inhibition [6]: 1.82%
inhibition [7]: -4.06%
inhibition [8]: 2.73%
inhibition [9]: 2.71%
inhibition [10]: 4.59%
inhibition [11]: -2.47%
inhibition [12]: 3.06%
inhibition [13]: 2.9%
inhibition [14]: 0.16%
inhibition [15]: 0.47%
inhibition [16]: -2.14%
inhibition [17]: 0.98%
inhibition [18]: 0.47%
inhibition [19]: 0.74%
inhibition [20]: 1.31%

CCS(=O)(=O)c1ccc(OC)c(Nc2ncc(-c3cccc(OC)c3)o2)c1
inhibition [1]: 3.73%
inhibition [2]: 3.1%
inhibition [3]: 5.62%
inhibition [4]: -0.89%
inhibition [5]: 2.51%
inhibition [6]: 1.38%
inhibition [7]: 5.48%
inhibition [8]: 2.62%
inhibition [9]: 7.35%
inhibition [10]: 0.48%
inhibition [11]: 3.18%
inhibition [12]: 1.8%
inhibition [13]: 3.35%
inhibition [14]: 0.02%
inhibition [15]: 1.71%
inhibition [16]: 3.87%
inhibition [17]: 5.07%
inhibition [18]: 34.8%
inhibition [19]: 86%
inhibition [20]: 2.36%

ON=C1CCc2cc(-c3nc(C4CCNCC4)[nH]c3-c3ccncc3)ccc21
inhibition [1]: 1.04%
inhibition [2]: 1.01%
inhibition [3]: 0.07%
inhibition [4]: 0.23%
inhibition [5]: 2.04%
inhibition [6]: 0.63%
inhibition [7]: -0.53%
inhibition [8]: 1.2%
inhibition [9]: 2.51%
inhibition [10]: 2.27%
inhibition [11]: 0.13%
inhibition [12]: 0.69%
inhibition [13]: 2.19%
inhibition [14]: 0.57%
inhibition [15]: 1.42%
inhibition [16]: -5.1%
inhibition [17]: -0.84%
inhibition [18]: 2.05%
inhibition [19]: -0.07%
inhibition [20]: -0.6%

Cc1ccc(Nc2ccnc(Nc3cccc(C(N)=O)c3)n2)cc1O
inhibition [1]: 0.87%
inhibition [2]: -2.96%
inhibition [3]: 0.07%
inhibition [4]: -3.61%
inhibition [5]: 1.29%
inhibition [6]: -0.93%
inhibition [7]: 16.1%
inhibition [8]: -0.2%
inhibition [9]: 7.62%
inhibition [10]: 1.92%
inhibition [11]: 4.71%
inhibition [12]: -2.5%
inhibition [13]: 1.32%
inhibition [14]: -3.13%
inhibition [15]: 1.46%
inhibition [16]: -1.97%
inhibition [17]: -0.13%
inhibition [18]: 1.32%
inhibition [19]: 6.94%
inhibition [20]: -0.76%

CCOc1nccc2c1nc(-c1nonc1N)n2CC
inhibition [1]: 1.13%
inhibition [2]: 1.1%
inhibition [3]: 0.56%
inhibition [4]: 0.5%
inhibition [5]: 2.69%
inhibition [6]: 0.81%
inhibition [7]: 2.63%
inhibition [8]: 2.66%
inhibition [9]: 5.12%
inhibition [10]: 2.48%
inhibition [11]: -0.38%
inhibition [12]: 0.99%
inhibition [13]: 1.83%
inhibition [14]: 0.91%
inhibition [15]: 1.13%
inhibition [16]: -2.27%
inhibition [17]: 1.84%
inhibition [18]: 1.77%
inhibition [19]: 1.91%
inhibition [20]: 1.37%

COc1cccc(-n2ncc3c(N/N=C/c4ccc(C)cc4)ncnc32)c1
inhibition [1]: 12%
inhibition [2]: 6.01%
inhibition [3]: 8.48%
inhibition [4]: 4.4%
inhibition [5]: 8.17%
inhibition [6]: 5.82%
inhibition [7]: 11%
inhibition [8]: 2.46%
inhibition [9]: 7.81%
inhibition [10]: -3.32%
inhibition [11]: -1.25%
inhibition [12]: 3.51%
inhibition [13]: 7.43%
inhibition [14]: 2.17%
inhibition [15]: 6.59%
inhibition [16]: -2.39%
inhibition [17]: -0.54%
inhibition [18]: -0.41%
inhibition [19]: 6.42%
inhibition [20]: 1.22%

Cc1ccc2c(-c3ccnc(Nc4cccc(C(F)(F)F)c4)n3)c(-c3ccccc3)nn2n1
inhibition [1]: 12%
inhibition [2]: 4.25%
inhibition [3]: 24.8%
inhibition [4]: 3.78%
inhibition [5]: 3.79%
inhibition [6]: 4.09%
inhibition [7]: 3.14%
inhibition [8]: 2.95%
inhibition [9]: 7.4%
inhibition [10]: -1.21%
inhibition [11]: -1.25%
inhibition [12]: 4.12%
inhibition [13]: 7.65%
inhibition [14]: 2.11%
inhibition [15]: 4.09%
inhibition [16]: -1.73%
inhibition [17]: 1.79%
inhibition [18]: -0.15%
inhibition [19]: 2.76%
inhibition [20]: 0.65%
